Values joined by “and” are separate entries in the source; they are usually repeats but may differ in a detail not shown here. Identical values can stand only once. Some structures have more than one record in an assay (separate samples or runs), and their calls can disagree. Active and inactive are the calls of the source. The calls were made as follows: active = hit-call score of the fitted dose curve at least 0.9, where 1 is the maximum; inactive = score below 0.9.
What was measured:
[1] = read-out: Interleukin-6 (IL6), IL6 (gene 3569); assay: BSK_CASM3C_IL6: BioMAP Diversity Plus: CASM3C Assay for Interleukin-6 (IL6) Biomarker Activity for (AID 2283040); settings: primary human coronary artery smooth muscle cells; actives raise or lower the signal
[2] = read-out: Tissue plasminogen activator (tPA), PLAT (gene 5327); assay: BSK_BE3C_tPA: BioMAP Diversity Plus: BE3C Assay for Tissue plasminogen activator (tPA) Biomarker Activity (AID 2283041); settings: primary human bronchial epithelial cells; actives raise or lower the signal
Summary of the method: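 tPA measured by ELISA 24 h after dosing human primary bronchial epithelial cells (BE3C system). Changes in either direction were fitted against DMSO. Parallel cultures were stained with SRB to flag overt cytotoxicity.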

[3] = read-out: Interleukin-8 (IL8), CXCL8 (gene 3576); assay: BSK_CASM3C_IL8: BioMAP Diversity Plus: CASM3C Assay for Interleukin-8 (IL8) Biomarker Activity (AID 2283042); settings: primary human coronary artery smooth muscle cells; actives raise or lower the signal;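 also: IL-8 protein level quantified by ELISA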
[4] = read-out: Human Leukocyte Antigen - DR isotype (HLADR), HLA-DRA (gene 3122); assay: BSK_CASM3C_HLADR: BioMAP Diversity Plus: CASM3C Assay for Human Leukocyte Antigen - DR isotype (HLADR) Biomarker Activity (AID 2283043); settings: primary human coronary artery smooth muscle cells; actives raise or lower the signal;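 also: cell-surface HLA-DR protein level quantified by ELISA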
[5] = read-out: Macrophage colony-stimulating factor (MCSF), CSF1 (gene 1435); assay: BSK_CASM3C_MCSF: BioMAP Diversity Plus: CASM3C Assay for Macrophage colony-stimulating factor (MCSF) Biomarker Activity (AID 2283044); settings: primary human coronary artery smooth muscle cells; actives raise or lower the signal;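 also: M-CSF protein amount quantified by ELISA after 24 h exposure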
[6] = read-out: Low-density lipoprotein receptor (LDLR), LDLR (gene 3949); assay: BSK_CASM3C_LDLR: BioMAP Diversity Plus: CASM3C Assay for Low-density lipoprotein receptor (LDLR) Biomarker Activity (AID 2283045); settings: primary human coronary artery smooth muscle cells; actives raise or lower the signal;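 also: LDLR protein level on the cell surface quantified by ELISA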
[7] = read-out: Monocyte Chemoattractant Protein-1 (MCP1), CCL2 (gene 6347); assay: BSK_CASM3C_MCP1: BioMAP Diversity Plus: CASM3C Assay for Monocyte Chemoattractant Protein-1 (MCP1) Biomarker Activity (AID 2283046); settings: primary human coronary artery smooth muscle cells; actives raise or lower the signal;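 also: MCP-1 level quantified by ELISA 24 h after dosing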
[8] = BSK_CASM3C_Proliferation: Cell Proliferation Assessment in the BioMAP Diversity Plus: CASM3C Assay (AID 2283047); settings: primary human coronary artery smooth muscle cells;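 also: sulforhodamine B total protein stain as relative cell number at 560 nm; sub-confluent cells exposed 48 h before staining; fitted both ways against DMSO so gain or loss of cell number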
[9] = read-out: Monokine induced gamma interferon (MIG), CXCL9 (gene 4283); assay: BSK_CASM3C_MIG: BioMAP Diversity Plus: CASM3C Assay for Monokine induced gamma interferon (MIG) Biomarker Activity (AID 2283048); settings: primary human coronary artery smooth muscle cells; actives raise or lower the signal;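 also: MIG protein level measured by ELISA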
[10] = read-out: serum amyloid A (SAA), SAA1 (gene 6288); assay: BSK_CASM3C_SAA: BioMAP Diversity Plus: CASM3C Assay for serum amyloid A (SAA) Biomarker Activity (AID 2283049); settings: primary human coronary artery smooth muscle cells; actives raise or lower the signal;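 also: SAA protein level quantified by ELISA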

Measured: AC50

CC(C)CCCCCCOC(=O)CCCCC(=O)OCCCCCCC(C)C
inactive: [1] | [2] | [3] | [4] | [5] | [6] | [7] | [8] | [9] | [10]

OCCC(F)(F)C(F)(F)C(F)(F)C(F)(F)C(F)(F)C(F)(F)C(F)(F)C(F)(F)F
active: [3] 42.7 µM | [4] 20 µM and 27.5 µM and 18.9 µM | [5] 38.6 µM and 30 µM | [6] 58.8 µM and 55.4 µM | [7] 48.6 µM and 47.4 µM | [8] 20 µM and 22.5 µM and 21.8 µM | [9] 46.4 µM and 46.8 µM | [10] 43 µM and 37.9 µM
inactive: [1] | [3] | [5] | [6] | [7] | [9] | [10]

C#C[C@]1(O)CC[C@H]2[C@@H]3CCC4=CC(=O)CC[C@@H]4[C@H]3CC[C@@]21C
inactive: [1] | [2] | [3] | [4] | [5] | [6] | [7] | [9] | [10]

O=C(O)c1ccccc1C(c1ccc(O)cc1)c1ccc(O)cc1
inactive: [1] | [2] | [3] | [4] | [5] | [6] | [7] | [8] | [9] | [10]

CCC(=C(c1ccc(O)cc1)c1ccc(OCCN(C)C)cc1)c1ccccc1
active: [1] 24.6 µM | [3] 24.4 µM | [4] 17.4 µM | [5] 18.4 µM | [6] 22.7 µM | [7] 24 µM | [8] 9.11 µM | [9] 24.8 µM | [10] 22.8 µM

Oc1cc2ccccc2c2ccccc12
active: [1] 8.56 µM | [2] 14.7 µM | [3] 10.6 µM | [4] 7.47 µM | [5] 8.24 µM | [6] 10.1 µM | [7] 11.4 µM | [8] 10.5 µM | [9] 11.9 µM | [10] 11.3 µM

O=C(O)Cc1cc(I)c(Oc2cc(I)c(O)c(I)c2)c(I)c1
active: [1] 21.7 µM | [2] 4.84 µM
inactive: [3] | [4] | [5] | [6] | [7] | [8] | [9] | [10]

C[C@@H]1C[C@H]2[C@@H]3CCC4=CC(=O)C=C[C@]4(C)[C@@]3(F)[C@@H](O)C[C@]2(C)[C@@]1(O)C(=O)COP(=O)(O)O
active: [1] 158 nM and 1.34 µM and 690 nM | [3] 176 nM and 1.04 µM and 101 nM | [5] 29.4 nM and 113 nM and 217 nM | [7] 141 nM and 1.58 µM and 720 nM | [8] 0.163 µM | [10] 54.4 nM and 105 nM and 155 nM
inactive: [4] | [6] | [8] | [9]

O=C(OCCOCCOC(=O)c1ccccc1)c1ccccc1
inactive: [1] | [2] | [3] | [4] | [5] | [6] | [7] | [8] | [9] | [10]

NC(=O)N(O)[C@@H]1C=C[C@H](Oc2cccc(Oc3ccc(F)cc3)c2)C1
inactive: [1] | [3] | [5] | [6] | [7] | [9] | [10]
active: [2] 5.68 µM | [4] 3.95 µM | [8] 7.17 µM

OC1CCCCC1
active: [3] 14.8 µM | [10] 23.1 µM
inactive: [1] | [2] | [4] | [5] | [6] | [7] | [8] | [9]

CCCCC(CC)COC(=O)CCCCC(=O)OCC(CC)CCCC (stereo not given)
inactive: [1] | [3] | [4] | [5] | [6] | [7] | [8] | [9] | [10]

C=C(C)C(=O)OCCC(F)(F)C(F)(F)C(F)(F)C(F)(F)C(F)(F)C(F)(F)F
active: [1] 20 µM | [4] 20 µM | [6] 12.1 µM | [8] 13.5 µM
inactive: [1] | [3] | [4] | [5] | [6] | [7] | [8] | [9] | [10]

O=c1c(-c2ccc(O)cc2)coc2cc(O)ccc12
inactive: [1] | [2] | [3] | [4] | [5] | [6] | [7] | [8] | [9] | [10]

CCCCCCCCOC(=O)CCCCCCCCC(=O)OCCCCCCCC
inactive: [1] | [2] | [3] | [4] | [5] | [6] | [7] | [8] | [9] | [10]

CC(C)(C)c1ccc(O)c(C(C)(C)C)c1
active: [1] 13.6 µM | [2] 27.5 µM | [3] 27.2 µM | [4] 9.55 µM | [5] 13.2 µM | [6] 12.3 µM | [7] 13.7 µM | [8] 11.4 µM | [9] 15.3 µM | [10] 12.4 µM

COc1ccc([N+](=O)[O-])cc1N
inactive: [1] | [2] | [3] | [4] | [5] | [6] | [7] | [8] | [9] | [10]

O=[N+]([O-])c1ccc(O)cc1
inactive: [1] | [2] | [3] | [4] | [5] | [6] | [7] | [8] | [9] | [10]

CN(C)C=O
inactive: [1] | [2] | [3] | [4] | [5] | [6] | [7] | [8] | [9] | [10]

CCCOc1sc(C(=O)N2CCC(c3cc(CN)ccc3F)CC2)c(C)c1Br
active: [1] 27.4 µM | [2] 5.19 µM | [3] 15.4 µM | [4] 4.87 µM | [5] 9.62 µM | [6] 27.1 µM | [7] 17.5 µM | [8] 7.94 µM | [9] 27.8 µM | [10] 11.9 µM

CCCCC(CC)COC(=O)CCCCC(=O)OCc1ccccc1 (stereo not given)
inactive: [1] | [2] | [3] | [4] | [5] | [6] | [7] | [8] | [9] | [10]

Nc1cccc2c(N)cccc12
inactive: [1] | [2] | [3] | [4] | [5] | [6] | [7] | [8] | [9] | [10]

CC(O)CO (stereo not given)
inactive: [1] | [2] | [3] | [4] | [5] | [6] | [7] | [8] | [9] | [10]

CCCCCCC(=O)O
inactive: [1] | [2] | [3] | [4] | [5] | [6] | [7] | [8] | [9] | [10]

OCCC(F)(F)C(F)(F)C(F)(F)C(F)(F)C(F)(F)C(F)(F)F
inactive: [1] | [3] | [4] | [5] | [6] | [7] | [8] | [9] | [10]
active: [8] 44.3 µM

Oc1cccc(O)c1
inactive: [1] | [2] | [3] | [4] | [5] | [6] | [7] | [8] | [9] | [10]

CC(=O)NC1(c2cccc(F)c2)CCN(CC[C@@]2(c3ccc(Cl)c(Cl)c3)CN(c3ccccc3)C(=O)CO2)CC1
active: [1] 8.45 µM | [2] 16.6 µM | [4] 28.2 µM | [6] 4.58 µM | [8] 27.3 µM
inactive: [3] | [5] | [7] | [9] | [10]

CN1CCC[C@H]1c1cccnc1
inactive: [1] | [2] | [3] | [4] | [5] | [6] | [7] | [8] | [9] | [10]

NC(=O)N1C(=O)C(C(=O)c2cc(Cl)cs2)c2cc(F)c(Cl)cc21 (stereo not given)
inactive: [1] | [3] | [5] | [6] | [9] | [10]
active: [2] 2.33 µM | [4] 14.1 µM | [7] 7.46 µM | [8] 27.4 µM

CN1CCN(c2ccccc2/C=C2\SCCN(c3ccc(Cl)c(Cl)c3)C2=O)CC1
active: [2] 25.7 µM | [6] 2.95 µM | [8] 20 µM
inactive: [1] | [3] | [4] | [5] | [7] | [9] | [10]

CC#C[C@]1(O)CC[C@H]2[C@@H]3CCC4=CC(=O)CCC4=C3[C@@H](c3ccc(N(C)C)cc3)C[C@@]21C
active: [2] 19.4 µM | [3] 5.69 µM | [8] 31.1 µM
inactive: [1] | [4] | [5] | [6] | [7] | [9] | [10]

Source: PubChem BioAssay (EPA / NIEHS)
